# This is one part of a sample in which hits are shown more often than they occur.
# Lassa entry inh – qHTS for Inhibitors of binding or entry into cells for Lassa Virus. Lassa virus pseudotype entry inhibition, cell reporter. Potency, µM (series often up to 37.9 µM), for inactives: top-dose activity change, negative = inhibition, usual class: inhibitors. hit rate 1.2% among 300,000; calls by dose curve; tested in HEK293 cells; also: potency is read from the fitted curve at half-maximal effect; % is scaled to controls: 0 for no effect and ±100 for the full control effect; nearly all actives have a fitted effect of over 50% in size
# CHX counter – Cycloheximide Counterscreen for Small Molecule Inhibitors of Shiga Toxin; cell reporter, cycloheximide protein synthesis inhibition counterscreen; max response, %; hit rate 12% among 300,000; in the data active = max response mostly above about 13%, no sharp cut-off; inactive = mostly below about 14%; also: read at 38.3 µM for the half of the compounds with a filed dose; 0% is about no effect
# VACV Venus inh – qHTS for Stage-Specific Inhibitors of Vaccinia Orthopoxvirus: Venus Reporter Primary qHTS | Vaccinia virus Venus reporter expression, fluorescence | hit rate 0.46% among 330,000 | Potency, µM (doses to about 36.5 µM), inactives show at the top dose activity change, negative = inhibition, usual class: inhibitors; calls by dose curve; tested in A549 cells; also: potency is read from the fitted curve at half-maximal effect; % is scaled to controls: 0 for no effect and ±100 for the full control effect; nearly all actives have a fitted effect of over 30% in size
# Marburg entry inh – qHTS for inhibitors of binding or entry into cells for Marburg Virus; Marburg virus pseudotyped entry inhibition, cell reporter; Potency, µM (top dose mostly 37.8 µM), for the others: at the highest dose activity change, negative = inhibition, actives largely listed as inhibitors; hit rate 1.8% among 300,000; AID 540276, 2011; calls by dose curve; tested in HEK293 cells; also: potency is read from the fitted curve at half-maximal effect; % is scaled to controls: 0 for no effect and ±100 for the full control effect
# VACV mCherry inh – qHTS for Stage-Specific Inhibitors of Vaccinia Orthopoxvirus: mCherry Reporter Primary qHTS; Vaccinia virus mCherry reporter infection, fluorescence; Potency, µM (doses to about 36.5 µM), inactives show top-dose activity change, negative = inhibition, usual class: inhibitors; hit rate 0.63% among 310,000; AID 720579, 2013; calls by dose curve; tested in A549 cells; also: potency is read from the fitted curve at half-maximal effect; % is scaled to controls: 0 for no effect and ±100 for the full control effect; nearly all actives have a fitted effect of over 35% in size
# Shiga toxin inh – A qHTS for Small Molecule Inhibitors of Shiga Toxin. Vero cells, Shiga toxin protein synthesis inhibition reporter. inhibition, % at 38.7 µM. hit rate 9.2% among 290,000. AID 2315, 2010; in the data active = inhibition mostly above about 28%, no sharp cut-off; inactive = mostly below about 43%; also: 0% is about no effect
# * marks the source's active call; other numbers are inactive results; i = inactive; ? = inconclusive; . = no result shown; + = active, no number; [ ] = remark or other dose.
SMILES,Lassa entry inh,CHX counter,VACV Venus inh,Marburg entry inh,VACV mCherry inh,Shiga toxin inh
Cc1ccc(C(=O)Nc2cccc(C(=O)N/N=C/c3ccccc3F)c2)cc1,?,47*,-29%,4%[46.1 µM],?,72*
CCCCNC(=S)NC(=O)c1ccc(Cl)cc1Cl,14%,32*,-12%,0%[46.1 µM],.,40
Cc1ccccc1Nc1nc(N)nc(COC(=O)c2ccc(O)cc2)n1,?,20*,-15%,24%,-19%,-4
COC(=O)c1ccc(NC(=O)c2c(NCc3cccc(F)c3)sc3c2CCCC3)cc1,-9%[46.1 µM],.,-8%,.,-11%,.
C[n+]1ccc(CO)cc1,.,.,-11%,.,14%,.
Cc1cc(=O)oc2cc(OCC3CC(c4ccccc4)=NO3)ccc12 (configuration not stated),?,21*,.,?,.,53*
CC(=O)Nc1ccc(C)c([N+](=O)[O-])c1,-16%,-3,-3%,-1%,i,45
CCCOc1cccc(OCCSc2nc(C)cc(=O)[nH]2)c1,?,46*,.,-20%,.,31
Clc1ccc(SCc2cc(N3CCOCC3)nc(-c3ccccn3)n2)cc1,?,-4,?,?,7.9µM*,2
C(=N\C(/N=C/c1ccco1)c1ccco1)/c1ccco1,16%,8,-9%,17%,-16%,28
CC(=O)Nc1cccc(-c2cccc3nccn23)c1,.,.,-15%,.,5%,.
CCOC(=O)c1[nH]c2ccccc2c1NC(C)=O,.,-4,2%,.,?,-7
Cc1ccc(CNS(=O)(=O)c2cc3c4c(c2)CCN4C(=O)CC3)cc1,-7%,.,-14%,3%,-20%,.
CCc1nc(SCc2ccc(OC)cc2)n[nH]1,.,30*,.,.,.,32*
C=CCOC(=O)COc1ccc2c(C)c(CC)c(=O)oc2c1,18%,-2,.,-2%,.,-5
CCOC(=O)c1ccc(-c2nnc(-c3ccc(Cl)cc3Cl)o2)cc1,?,9.6*,.,5%,.,22
O=C(CCCn1c(=O)c2sccc2n(Cc2ccc(F)cc2Cl)c1=O)NCc1ccc2c(c1)OCO2,4%[46.1 µM],.,-18%,16%[46.1 µM],-16%,.
Cc1ccccc1OCc1nc2ccccc2c(=O)n1/N=C/c1ccco1,-9%,33*,4%,5%,.,64*
CN(C)CCCN(C(=O)COc1ccc(Cl)cc1)c1nc2cc3c(cc2s1)OCO3,?,-4,?,?,?,-23
Cc1ccccc1NC(=O)c1csc2c1CCCC2,25%,41*,.,?,.,100*
CCc1nnc(NS(=O)(=O)c2ccc(NS(=O)(=O)c3ccc(NC(C)=O)cc3)cc2)s1,.,-2,.,.,.,-12
O=C(Cn1c(=O)nc(-c2ccccc2)c2ccccc21)Nc1cccc(C(F)(F)F)c1,26%[46.1 µM],.,0%,.,-5%,.
Cc1cccc(OCC(=O)Nc2cc(C)c(O)c(-c3nc4ccccc4o3)c2)c1,.,.,-22%,.,?,.
CCOc1ccc(-c2nnc(SCc3nc4ccccc4[nH]3)n2N)cc1,-11%,42*,.,12%,.,82
O=C(Nc1ccc2oc(-c3cccnc3)nc2c1)c1ccc(-c2cccc(OC(F)(F)F)c2)o1,15%[46.1 µM],.,-19%,.,-3%,.
SMILES,Lassa entry inh,CHX counter,VACV Venus inh,Marburg entry inh,VACV mCherry inh,Shiga toxin inh
Cc1cc(C)n2ncc(/C(N)=N/OC(=O)c3ccccc3F)c2n1,-23%,25*,-21%,-2%,i,50*
COc1ccc(S(=O)(=O)Nc2cc(-c3cn4ccccc4n3)ccc2C)cc1,17%[46.1 µM],.,-23%,15%[46.1 µM],-5%,.
COCCNC(=O)c1c[nH]c2ccc(S(=O)(=O)Nc3ccc(F)cc3F)cc2c1=O,18%[46.1 µM],15*,-1%,7%[46.1 µM],-8%,-10
CC(C)c1cc(-c2nc(-c3ccc(Cl)cc3)no2)n[nH]1,?,.,-21%,.,-15%,.
O=S(=O)(c1cc(F)ccc1F)N1CCC2(CC1)OCCO2,.,60*,.,.,.,85*
Cc1cc(OCCn2cnc3ccccc3c2=O)ccc1[N+](=O)[O-],?,2,-8%,2%,-14%,-5
COC(=O)c1ccc(COc2ccccc2/C=C(\C#N)C(=O)Nc2ccc(C)cc2)cc1,7%,87*,-7%,?,-18%,99*
COc1cc2ccccc2cc1C(=O)Nc1ccc2oc(-c3ccc(F)cc3Cl)nc2c1,-2%[46.1 µM],.,?,.,-28%,.
COc1ccc2occ(CC(=O)Nc3ccc(S(=O)(=O)Nc4nccc(C)n4)cc3)c2c1,-2%[46.1 µM],.,-4%,-3%[46.1 µM],-3%,.
COc1ccc(-n2nc(C(=O)NCC(=O)N3CC(C)CC(C)C3)c3ccccc3c2=O)cc1OC (configuration not stated),-24%[46.1 µM],-3,10%,?,-4%,-6
Cc1ccc(C)c(S(=O)(=O)/N=C(/Nc2ccccc2)c2ccccc2)c1,7%[46.1 µM],.,-1%,?,?,.
COc1ccc(/C(N)=N/OC(=O)c2cccc([N+](=O)[O-])c2C)cc1,10%,-2,0%,24%,-4%,33
CC1Cc2cc(S(=O)(=O)CCC(=O)Nc3ccc(OC(F)(F)F)cc3)ccc2N1C(=O)C1CC1 (configuration not stated),-5%[46.1 µM],.,-27%,.,-22%,.
NS(=O)(=O)c1ccc(NCc2cc(Cl)ccc2OCc2ccc(F)cc2)cc1,?,-1,-7%,?,-22%,-3
Cc1ccc(C2C(C#N)=C(N)N(c3cccnc3)C3=C2C(=O)CCC3)s1 (configuration not stated),8%,11,.,4%,.,51*
O=C(Nc1sc2c(c1C(=O)O)CCCC2)C(=O)N1CCOCC1,.,20*,.,.,.,33*
Cn1c2cc(C=O)sc2c2cnn(Cc3ccccc3F)c(=O)c21,.,-6,.,.,.,-7
CCn1nc(C)c2c(-c3ccccc3)cc(=O)n(C(C)C(=O)NCc3ccc(C)cc3)c21 (configuration not stated),?,.,-1%,.,-3%,.
CC(CC(=O)c1cccs1)CC(=O)c1cccs1,25%,56*,-7%,?,i,+
COc1ccc(/C=C2\COc3ccccc3C2=O)cc1OC,?,45*,-2%,?,i,65*
CCOC(=O)c1ccc(NC(=O)N2CCCCCC2)cc1,?,76*,-6%,-10%,-13%,123*
CC1CCCCC1NC(=O)CO/N=C/c1ccccc1OC(F)F (configuration not stated),-4%,-1,-5%,?,i,-7
CC(C)(C)CC(=O)Nc1nnc(CCc2ccccc2)s1,?,29*,?,?,-4%,93
N#Cc1nc(N2CCCCC2)nc(N(c2ccccc2)c2ccccc2)n1,.,.,-12%,.,1%,.
COCCCNc1ncnc2c1cnn2-c1ccc(C)cc1C,4%,11,-17%,-1%,i,11
O=C(Cn1c(=O)n(Cc2nc(-c3ccccc3)no2)c(=O)c2ccccc21)Nc1cccc(Cl)c1,-1%[46.1 µM],.,-9%,.,-24%,.
CCC(=O)c1ccc(N2CCCC2)c(F)c1,?,28*,-4%,18%,-8%,48*
COC(=O)c1ccc(OS(=O)(=O)N(C)C)cc1,.,54*,.,.,.,99*
CCCCC(=O)NC(c1ccc(Cl)cc1Cl)c1ccc2cccnc2c1O (configuration not stated),7.1µM*,7,?,?,?,6
CC(Sc1nnc(-c2cccnc2)n1-c1ccccc1)C(=O)NCc1ccc2c(c1)OCO2 (configuration not stated),-1%,40*,-11%,20%,-3%,76*

# Screening data: PubChem, National Center for Advancing Translational Sciences (NCATS)
